# From article PMC7862700, “An all-to-all approach to the identification of sequence-specific readers for epigenetic DNA modifications on cytosine”
# Legend:
# Assay in all cases: DAPPL (digital affinity profiling via proximity ligation, sequencing); 10 mM Tris-HCl pH 7.5, 50 mM NaCl, 1 mM DTT, 4% glycerol, room temperature, 30 min; GST-TFs on glutathione beads, 16-mer random dsDNA library, 0.1% formaldehyde crosslink after washing; high values mean tight binding
# FLI1 = biological target: T1, FLI1 (Homo sapiens, UniProt Q01543 1-452); conditions: protein: recombinant; tags: N-terminal GST; dsDNA, one strand shown
# T1 sequence: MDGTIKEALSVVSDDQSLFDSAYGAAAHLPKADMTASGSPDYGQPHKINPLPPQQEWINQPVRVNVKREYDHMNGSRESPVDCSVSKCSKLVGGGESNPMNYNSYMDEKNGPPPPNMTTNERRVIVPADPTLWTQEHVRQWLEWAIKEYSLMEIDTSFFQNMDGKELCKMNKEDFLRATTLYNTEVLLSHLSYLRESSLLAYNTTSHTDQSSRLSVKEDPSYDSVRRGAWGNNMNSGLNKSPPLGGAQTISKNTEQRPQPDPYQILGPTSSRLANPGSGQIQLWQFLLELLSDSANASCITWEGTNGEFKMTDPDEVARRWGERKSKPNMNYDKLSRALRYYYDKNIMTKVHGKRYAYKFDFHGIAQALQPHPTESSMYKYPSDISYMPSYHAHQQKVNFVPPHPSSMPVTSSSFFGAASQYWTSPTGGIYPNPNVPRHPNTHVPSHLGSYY
# Summary of the method: (§1)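 Human transcription factors fused to GST were expressed in yeast, captured on glutathione beads, given DNA barcodes and pooled with a GST-only negative control. Pools were incubated with 200 nmole of a 16-mer random double-stranded DNA library in Tris/NaCl/DTT/glycerol buffer at room temperature for 30 min. They were then washed, crosslinked with 0.1% formaldehyde, proximity-ligated (BsaI/T4 ligase, 1 h, 37 °C), PCR-amplified and sequenced on an Illumina NextSeq500. Binding signal is each 6-mer's read frequency for a factor divided by its frequency for the GST control.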
# ELK1 = biological target: T2, ELK1 (Homo sapiens, UniProt P19419 1-428); conditions: protein: recombinant; tags: N-terminal GST; dsDNA, one strand shown
# T2 sequence: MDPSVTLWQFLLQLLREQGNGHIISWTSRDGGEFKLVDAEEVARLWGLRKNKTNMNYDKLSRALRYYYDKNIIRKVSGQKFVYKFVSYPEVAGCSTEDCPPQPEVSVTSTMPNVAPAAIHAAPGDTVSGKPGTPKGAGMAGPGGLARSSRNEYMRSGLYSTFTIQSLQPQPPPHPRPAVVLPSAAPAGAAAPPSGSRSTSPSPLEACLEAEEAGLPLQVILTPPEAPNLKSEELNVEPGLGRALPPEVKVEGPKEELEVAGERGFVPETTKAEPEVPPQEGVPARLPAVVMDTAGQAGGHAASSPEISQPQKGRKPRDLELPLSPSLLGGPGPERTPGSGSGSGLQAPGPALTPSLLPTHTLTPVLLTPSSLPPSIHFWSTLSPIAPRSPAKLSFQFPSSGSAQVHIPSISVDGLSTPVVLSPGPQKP
# Summary of the method: as §1
# GABPA = biological target: T3, GABPA (Homo sapiens, UniProt Q06546 1-454); conditions: protein: recombinant; tags: N-terminal GST; dsDNA, one strand shown
# T3 sequence: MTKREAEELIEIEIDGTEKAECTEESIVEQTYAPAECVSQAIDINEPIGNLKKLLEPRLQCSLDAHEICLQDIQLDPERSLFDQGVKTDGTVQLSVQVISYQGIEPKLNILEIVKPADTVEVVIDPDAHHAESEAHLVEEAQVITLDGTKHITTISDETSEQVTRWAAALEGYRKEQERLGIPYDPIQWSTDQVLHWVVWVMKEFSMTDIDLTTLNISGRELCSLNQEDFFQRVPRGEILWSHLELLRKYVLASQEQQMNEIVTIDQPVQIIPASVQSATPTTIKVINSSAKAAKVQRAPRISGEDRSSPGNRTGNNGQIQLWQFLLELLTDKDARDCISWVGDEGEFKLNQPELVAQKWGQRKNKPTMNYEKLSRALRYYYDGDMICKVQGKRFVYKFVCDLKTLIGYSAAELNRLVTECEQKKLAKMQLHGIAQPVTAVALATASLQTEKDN
# Summary of the method: as §1
# ERG = biological target: T4, ERG (Homo sapiens, UniProt P11308 1-479); conditions: protein: recombinant; tags: N-terminal GST; dsDNA, one strand shown
# T4 sequence: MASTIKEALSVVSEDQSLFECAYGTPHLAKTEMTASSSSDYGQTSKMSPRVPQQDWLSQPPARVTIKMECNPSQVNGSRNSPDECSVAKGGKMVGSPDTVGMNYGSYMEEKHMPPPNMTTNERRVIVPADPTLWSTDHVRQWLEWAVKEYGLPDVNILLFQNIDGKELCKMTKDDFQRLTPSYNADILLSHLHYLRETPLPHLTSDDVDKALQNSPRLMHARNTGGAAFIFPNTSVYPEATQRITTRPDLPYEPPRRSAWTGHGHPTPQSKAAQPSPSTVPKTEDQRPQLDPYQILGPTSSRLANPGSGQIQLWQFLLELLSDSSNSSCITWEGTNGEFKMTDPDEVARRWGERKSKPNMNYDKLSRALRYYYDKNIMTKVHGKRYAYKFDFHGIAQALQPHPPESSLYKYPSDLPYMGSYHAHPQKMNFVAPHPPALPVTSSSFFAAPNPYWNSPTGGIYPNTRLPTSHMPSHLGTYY
# Summary of the method: as §1
# ELF1 = ELF1 (Homo sapiens, UniProt P32519 1-619); conditions: protein: recombinant; tags: N-terminal GST; dsDNA, one strand shown
# Sequence of ELF1 (P32519 whole entry): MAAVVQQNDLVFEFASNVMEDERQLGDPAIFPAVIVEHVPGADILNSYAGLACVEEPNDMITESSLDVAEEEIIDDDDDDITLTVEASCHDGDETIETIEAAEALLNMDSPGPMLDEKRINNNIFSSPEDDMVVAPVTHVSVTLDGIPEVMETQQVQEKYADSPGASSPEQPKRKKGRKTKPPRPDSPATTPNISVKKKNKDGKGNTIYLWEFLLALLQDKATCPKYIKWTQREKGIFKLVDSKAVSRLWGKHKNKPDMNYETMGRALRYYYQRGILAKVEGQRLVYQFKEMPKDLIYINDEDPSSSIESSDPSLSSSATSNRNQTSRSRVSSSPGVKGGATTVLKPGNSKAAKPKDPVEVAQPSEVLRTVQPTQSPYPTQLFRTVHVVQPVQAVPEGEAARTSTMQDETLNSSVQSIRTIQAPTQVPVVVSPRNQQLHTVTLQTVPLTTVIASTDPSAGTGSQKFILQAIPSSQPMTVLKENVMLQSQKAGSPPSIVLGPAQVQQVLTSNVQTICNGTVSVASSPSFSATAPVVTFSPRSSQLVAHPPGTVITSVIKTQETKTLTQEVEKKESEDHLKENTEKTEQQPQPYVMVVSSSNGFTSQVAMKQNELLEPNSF
# Summary of the method: as §1
# EHF = biological target: T5, EHF (Homo sapiens, UniProt Q9NZC4 1-300); conditions: protein: recombinant; tags: N-terminal GST; dsDNA, one strand shown
# T5 sequence: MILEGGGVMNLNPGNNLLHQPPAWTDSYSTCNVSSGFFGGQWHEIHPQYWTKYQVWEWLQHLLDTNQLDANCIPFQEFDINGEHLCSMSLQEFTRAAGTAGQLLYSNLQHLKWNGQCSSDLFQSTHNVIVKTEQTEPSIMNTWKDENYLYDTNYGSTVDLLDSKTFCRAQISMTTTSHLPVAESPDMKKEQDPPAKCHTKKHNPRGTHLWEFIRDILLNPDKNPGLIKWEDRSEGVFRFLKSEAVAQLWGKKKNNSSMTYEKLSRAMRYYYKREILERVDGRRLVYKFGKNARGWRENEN
# Summary of the method: as §1
# SPI1 = SPI1 (Homo sapiens, UniProt P17947 1-270); conditions: protein: recombinant; tags: N-terminal GST; dsDNA, one strand shown
# Summary of the method: as §1
# SPIB = SPIB (Homo sapiens, UniProt Q01892 1-262); conditions: protein: recombinant; tags: N-terminal GST; dsDNA, one strand shown
# Sequence of SPIB (Q01892 whole entry): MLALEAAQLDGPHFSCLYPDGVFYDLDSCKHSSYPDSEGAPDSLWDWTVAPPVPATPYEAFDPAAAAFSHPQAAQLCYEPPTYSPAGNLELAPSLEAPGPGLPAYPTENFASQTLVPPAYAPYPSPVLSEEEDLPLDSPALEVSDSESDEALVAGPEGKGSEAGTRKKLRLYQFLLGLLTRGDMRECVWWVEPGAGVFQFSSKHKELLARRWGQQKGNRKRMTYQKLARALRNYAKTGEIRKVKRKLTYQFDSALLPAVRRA
# Summary of the method: as §1
# ELK3 = biological target: T6, ELK3 (Homo sapiens, UniProt P41970 1-407); conditions: protein: recombinant; tags: N-terminal GST; dsDNA, one strand shown
# T6 sequence: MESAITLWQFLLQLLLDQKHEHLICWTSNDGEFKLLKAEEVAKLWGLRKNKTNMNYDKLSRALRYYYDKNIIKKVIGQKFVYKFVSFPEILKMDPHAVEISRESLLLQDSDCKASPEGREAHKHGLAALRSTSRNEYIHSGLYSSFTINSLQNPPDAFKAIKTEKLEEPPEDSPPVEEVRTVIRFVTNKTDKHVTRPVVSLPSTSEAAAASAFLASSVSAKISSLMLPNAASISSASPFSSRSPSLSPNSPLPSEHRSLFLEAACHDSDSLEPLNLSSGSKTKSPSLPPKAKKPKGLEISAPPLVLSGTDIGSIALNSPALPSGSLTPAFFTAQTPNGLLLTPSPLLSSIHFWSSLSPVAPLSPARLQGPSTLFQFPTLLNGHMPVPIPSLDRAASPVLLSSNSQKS
# Summary of the method: as §1
# FEV = biological target: T7, FEV (Homo sapiens, UniProt Q99581 1-238); conditions: protein: recombinant; tags: N-terminal GST; dsDNA, one strand shown
# T7 sequence: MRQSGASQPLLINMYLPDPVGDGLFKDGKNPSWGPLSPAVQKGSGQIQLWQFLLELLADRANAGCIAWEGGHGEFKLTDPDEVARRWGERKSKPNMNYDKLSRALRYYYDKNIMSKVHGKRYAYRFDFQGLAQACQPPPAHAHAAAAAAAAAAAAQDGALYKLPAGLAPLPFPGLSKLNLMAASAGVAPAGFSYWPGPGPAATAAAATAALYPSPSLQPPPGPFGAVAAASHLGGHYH
# Summary of the method: as §1
# ETV5 = ETV5 (Homo sapiens, UniProt P41161 1-510); conditions: protein: recombinant; tags: N-terminal GST; dsDNA, one strand shown
# Sequence of ETV5 (P41161 whole entry): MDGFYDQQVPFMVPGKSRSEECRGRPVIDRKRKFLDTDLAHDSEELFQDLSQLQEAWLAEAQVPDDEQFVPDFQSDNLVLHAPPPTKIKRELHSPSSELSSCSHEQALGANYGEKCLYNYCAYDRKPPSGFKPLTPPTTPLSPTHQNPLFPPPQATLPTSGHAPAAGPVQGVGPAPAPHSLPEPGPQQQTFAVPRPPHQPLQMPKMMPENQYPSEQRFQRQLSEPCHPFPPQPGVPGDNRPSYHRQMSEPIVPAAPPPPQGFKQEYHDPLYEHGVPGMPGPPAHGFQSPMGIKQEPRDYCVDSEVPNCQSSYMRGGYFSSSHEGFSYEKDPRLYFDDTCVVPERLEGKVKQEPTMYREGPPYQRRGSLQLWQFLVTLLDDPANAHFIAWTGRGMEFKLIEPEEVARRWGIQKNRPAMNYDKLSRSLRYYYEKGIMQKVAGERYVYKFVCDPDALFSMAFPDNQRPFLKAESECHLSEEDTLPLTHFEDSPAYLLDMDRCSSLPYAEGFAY
# Summary of the method: as §1
# HSF1 = HSF1 (Homo sapiens, UniProt Q00613 1-529); conditions: protein: recombinant; tags: N-terminal GST; chain copies: 3; dsDNA, one strand shown
# Sequence of HSF1 (Q00613 whole entry): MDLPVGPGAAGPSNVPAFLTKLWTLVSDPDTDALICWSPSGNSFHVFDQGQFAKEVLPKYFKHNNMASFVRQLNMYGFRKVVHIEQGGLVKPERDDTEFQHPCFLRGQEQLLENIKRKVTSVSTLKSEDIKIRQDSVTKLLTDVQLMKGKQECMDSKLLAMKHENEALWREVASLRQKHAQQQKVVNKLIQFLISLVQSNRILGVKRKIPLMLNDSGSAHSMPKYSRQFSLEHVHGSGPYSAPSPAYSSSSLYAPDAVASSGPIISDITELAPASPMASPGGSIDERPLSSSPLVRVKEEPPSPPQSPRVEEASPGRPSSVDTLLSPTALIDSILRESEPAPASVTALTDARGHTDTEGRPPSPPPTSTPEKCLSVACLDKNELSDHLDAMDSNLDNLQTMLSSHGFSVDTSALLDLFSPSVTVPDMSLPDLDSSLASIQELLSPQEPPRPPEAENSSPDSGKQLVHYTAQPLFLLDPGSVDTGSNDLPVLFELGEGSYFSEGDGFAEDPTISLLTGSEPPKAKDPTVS
# Summary of the method: as §1
# SPIC = biological target: T8, SPIC (Homo sapiens, UniProt Q8N5J4 1-248); conditions: protein: recombinant; tags: N-terminal GST; dsDNA, one strand shown
# T8 sequence: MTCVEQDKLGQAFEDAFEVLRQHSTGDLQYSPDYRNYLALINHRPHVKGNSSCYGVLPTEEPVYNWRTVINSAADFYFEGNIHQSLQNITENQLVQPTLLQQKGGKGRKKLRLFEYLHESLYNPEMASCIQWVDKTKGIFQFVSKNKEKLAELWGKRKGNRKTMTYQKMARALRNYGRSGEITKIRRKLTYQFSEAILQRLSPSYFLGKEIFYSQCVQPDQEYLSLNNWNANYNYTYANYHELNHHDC
# Summary of the method: as §1
# ELF4 = ELF4 (Homo sapiens, UniProt Q99607 1-663); conditions: protein: recombinant; tags: N-terminal GST; dsDNA, one strand shown
# Sequence of ELF4 (Q99607 whole entry): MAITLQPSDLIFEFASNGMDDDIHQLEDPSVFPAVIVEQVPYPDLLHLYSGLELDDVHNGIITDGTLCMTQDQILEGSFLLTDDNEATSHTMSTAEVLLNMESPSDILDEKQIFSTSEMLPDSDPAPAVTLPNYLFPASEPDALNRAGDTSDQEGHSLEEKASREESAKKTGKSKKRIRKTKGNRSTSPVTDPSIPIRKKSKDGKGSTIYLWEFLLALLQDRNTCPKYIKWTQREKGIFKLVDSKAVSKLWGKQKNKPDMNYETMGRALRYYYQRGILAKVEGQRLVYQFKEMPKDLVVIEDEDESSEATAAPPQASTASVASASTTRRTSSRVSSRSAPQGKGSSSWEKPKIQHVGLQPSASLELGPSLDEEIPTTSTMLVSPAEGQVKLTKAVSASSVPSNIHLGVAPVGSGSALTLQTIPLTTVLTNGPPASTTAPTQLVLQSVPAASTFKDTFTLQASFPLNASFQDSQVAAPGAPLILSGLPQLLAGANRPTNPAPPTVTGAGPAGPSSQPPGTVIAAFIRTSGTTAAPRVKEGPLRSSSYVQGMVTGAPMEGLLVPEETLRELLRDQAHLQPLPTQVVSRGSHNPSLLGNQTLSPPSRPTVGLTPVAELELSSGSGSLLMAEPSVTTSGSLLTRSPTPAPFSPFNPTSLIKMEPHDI
# Summary of the method: as §1
# ELK4 = biological target: T9, ELK4 (Homo sapiens, UniProt P28324-2 1-405); conditions: protein: recombinant; tags: N-terminal GST; dsDNA, one strand shown
# T9 sequence: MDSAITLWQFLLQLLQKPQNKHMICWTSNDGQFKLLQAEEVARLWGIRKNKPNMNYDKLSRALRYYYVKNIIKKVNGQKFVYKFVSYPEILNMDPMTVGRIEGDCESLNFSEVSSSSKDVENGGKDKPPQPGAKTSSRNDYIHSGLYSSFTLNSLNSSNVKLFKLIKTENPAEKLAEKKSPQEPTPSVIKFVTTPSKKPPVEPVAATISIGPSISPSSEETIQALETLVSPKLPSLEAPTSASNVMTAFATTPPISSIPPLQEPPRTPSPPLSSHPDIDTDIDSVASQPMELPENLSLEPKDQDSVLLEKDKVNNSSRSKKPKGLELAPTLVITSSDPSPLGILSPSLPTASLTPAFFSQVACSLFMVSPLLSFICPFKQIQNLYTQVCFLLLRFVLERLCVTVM
# Summary of the method: as §1
# ETV2 = biological target: T10, ETV2 (Homo sapiens, UniProt O00321 1-342); conditions: protein: recombinant; tags: N-terminal GST; dsDNA, one strand shown
# T10 sequence: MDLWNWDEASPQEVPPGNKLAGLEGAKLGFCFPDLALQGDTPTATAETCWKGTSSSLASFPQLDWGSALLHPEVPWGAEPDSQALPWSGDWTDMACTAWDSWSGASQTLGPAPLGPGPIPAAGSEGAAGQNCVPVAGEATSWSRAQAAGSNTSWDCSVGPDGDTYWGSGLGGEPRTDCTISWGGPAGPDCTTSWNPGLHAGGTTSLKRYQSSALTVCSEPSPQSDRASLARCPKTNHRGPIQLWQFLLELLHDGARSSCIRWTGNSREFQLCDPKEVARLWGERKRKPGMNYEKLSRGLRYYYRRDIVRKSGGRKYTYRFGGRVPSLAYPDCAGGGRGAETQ
# Summary of the method: as §1
# ELF3 = biological target: T11, ELF3 (Homo sapiens, UniProt P78545 1-371); conditions: protein: recombinant; tags: N-terminal GST; dsDNA, one strand shown
# T11 sequence: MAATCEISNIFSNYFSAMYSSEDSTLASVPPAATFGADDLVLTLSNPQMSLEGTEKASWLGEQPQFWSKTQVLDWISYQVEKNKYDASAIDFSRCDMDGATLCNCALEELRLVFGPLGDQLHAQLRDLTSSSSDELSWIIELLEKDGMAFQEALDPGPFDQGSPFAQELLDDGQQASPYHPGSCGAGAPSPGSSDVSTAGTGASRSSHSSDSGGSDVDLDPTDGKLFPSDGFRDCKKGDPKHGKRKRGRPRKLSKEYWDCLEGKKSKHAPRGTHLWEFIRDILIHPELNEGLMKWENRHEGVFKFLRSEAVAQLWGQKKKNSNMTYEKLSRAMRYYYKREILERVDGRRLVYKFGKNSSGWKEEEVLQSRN
# Summary of the method: as §1
# CRX = CRX (Homo sapiens, UniProt O43186 1-299); conditions: protein: recombinant; tags: N-terminal GST; dsDNA, one strand shown
# Sequence of CRX (O43186 whole entry): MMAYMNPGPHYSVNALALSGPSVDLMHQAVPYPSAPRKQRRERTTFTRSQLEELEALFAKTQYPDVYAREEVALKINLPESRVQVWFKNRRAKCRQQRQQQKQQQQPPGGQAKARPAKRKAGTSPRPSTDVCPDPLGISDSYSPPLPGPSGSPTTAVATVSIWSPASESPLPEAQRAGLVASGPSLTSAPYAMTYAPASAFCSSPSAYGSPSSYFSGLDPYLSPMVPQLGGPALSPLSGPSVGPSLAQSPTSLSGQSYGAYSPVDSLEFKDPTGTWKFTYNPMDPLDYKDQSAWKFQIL
# Summary of the method: as §1
# ETV1 = ETV1 (Homo sapiens, UniProt P50549 1-477); conditions: protein: recombinant; tags: N-terminal GST; dsDNA, one strand shown
# Sequence of ETV1 (P50549 whole entry): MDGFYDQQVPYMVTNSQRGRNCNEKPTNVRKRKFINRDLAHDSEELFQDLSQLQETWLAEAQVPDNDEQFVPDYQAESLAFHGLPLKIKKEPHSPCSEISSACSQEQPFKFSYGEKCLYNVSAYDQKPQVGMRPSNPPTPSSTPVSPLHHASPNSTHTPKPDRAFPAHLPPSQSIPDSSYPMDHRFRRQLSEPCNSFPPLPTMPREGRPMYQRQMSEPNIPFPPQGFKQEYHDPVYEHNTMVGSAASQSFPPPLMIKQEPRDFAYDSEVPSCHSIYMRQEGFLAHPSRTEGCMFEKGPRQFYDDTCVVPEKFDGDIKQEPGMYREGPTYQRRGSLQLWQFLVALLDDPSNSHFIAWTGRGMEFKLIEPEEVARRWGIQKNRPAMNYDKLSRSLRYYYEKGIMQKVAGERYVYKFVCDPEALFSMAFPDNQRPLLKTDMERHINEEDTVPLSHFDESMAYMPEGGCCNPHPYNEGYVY
# Summary of the method: as §1
sequence,measurement,setting,value
AATTAT,binding signal,FLI1,"1.24 fold enrichment (6-mer frequency, TF over GST control)"
same,binding signal,ELK1,"1.25 fold enrichment (6-mer frequency, TF over GST control)"
same,binding signal,GABPA,"1.2 fold enrichment (6-mer frequency, TF over GST control)"
same,binding signal,ERG,"1.26 fold enrichment (6-mer frequency, TF over GST control)"
same,binding signal,ELF1,"1.22 fold enrichment (6-mer frequency, TF over GST control)"
same,binding signal,EHF,"1.23 fold enrichment (6-mer frequency, TF over GST control)"
same,binding signal,SPI1,"1.18 fold enrichment (6-mer frequency, TF over GST control)"
same,binding signal,SPIB,"1.23 fold enrichment (6-mer frequency, TF over GST control)"
same,binding signal,ELK3,"1.25 fold enrichment (6-mer frequency, TF over GST control)"
same,binding signal,FEV,"1.25 fold enrichment (6-mer frequency, TF over GST control)"
same,binding signal,ETV5,"1.29 fold enrichment (6-mer frequency, TF over GST control)"
same,binding signal,HSF1,"1.55 fold enrichment (6-mer frequency, TF over GST control)"
same,binding signal,SPIC,"1.33 fold enrichment (6-mer frequency, TF over GST control)"
same,binding signal,ELF4,"1.16 fold enrichment (6-mer frequency, TF over GST control)"
same,binding signal,ELK4,"1.12 fold enrichment (6-mer frequency, TF over GST control)"
same,binding signal,ETV2,"1.28 fold enrichment (6-mer frequency, TF over GST control)"
same,binding signal,ELF3,"1.27 fold enrichment (6-mer frequency, TF over GST control)"
same,binding signal,CRX,"2.05 fold enrichment (6-mer frequency, TF over GST control)"
same,binding signal,ETV1,"1.26 fold enrichment (6-mer frequency, TF over GST control)"
